Pf Dd2 inh: qHTS Primary assay for Inhibitors of Plasmodium falciparum Dd2 growth in vitro | P. falciparum Dd2 growth, SYBR Green, 72 h | actives 4.3% (n = 120,000) | AID 1347417, 2020 | Potency, µM (titrated, usually from 28.9 µM), for inactives: at the highest dose activity, negative = inhibition, usual class: inhibitors; active means well fitted inhibition curve with a large enough effect;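 further: plate controls were DMSO vehicle for no effect and reference drug for full effect; nearly all actives have a fitted effect of over 65% in size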
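Infected erythrocytes (Dd2, 0.3% parasitemia, 2.5% hematocrit final) are added to compound in RPMI-1640/Albumax II medium, grown 72 h at 37C in low oxygen, then lysed with saponin/Triton-X containing SYBR Green and read by fluorescence.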
* = called active by the depositor; [ ] = remark or other dose. Shown is part of a subset that was picked to be rich in hits. Potency means the concentration at half of the fitted maximal effect.

For O=C1NCCCCCN(S(=O)(=O)c2cccc(F)c2)[C@H]2CCCC[C@@H]12 the results were Pf Dd2 inh 14%.
COc1ccccc1NC(=O)c1sc2nc(N3CCOCC3)c3c(c2c1N)CC(C)(C)OC3 was read as Pf Dd2 inh -3%.
For Cc1ccc(C2=NC3(CCN(C(=O)Cc4ccccc4Cl)CC3)ON2)cc1 the results were Pf Dd2 inh 11µM*.
Screening CCCC1c2nccn2CCCN1C(=O)CCc1c(C)noc1C (stereo not given) returned Pf Dd2 inh -6%.
Cc1ccc(-c2cc(C3CCN(C(=O)c4ccncc4)CC3)[nH]n2)cc1 was read as Pf Dd2 inh 45%[5.79 µM].
For CN1CC(=O)N(c2ccccc2)Cc2c(NCCCc3ccccc3)ncnc21 the results were Pf Dd2 inh 6.3µM*.
O=C1C[C@@H]2CCN(C(=O)Nc3cccc(C(F)(F)F)c3)C[C@@H]2CCN1CCN1CCNC1=O was read as Pf Dd2 inh -9%.
Screening CC(C)(C)c1coc([C@@H]2COCCN2Cc2cnc[nH]2)n1 returned Pf Dd2 inh -16%[44.1 µM].
For COc1ccc(C(=O)N[C@@H]2CCC[C@@H]2C(=O)N2CCN(c3ccccc3F)CC2)cc1 the results were Pf Dd2 inh 10µM*.
`C#CCNC(=O)C[C@@H]1c2nc(NC(=O)C(C)(C)C)sc2C[C@@H]2[C@](C)(CO)[C@H](O)CC[C@]21C` gave Pf Dd2 inh inactive.
For Nc1nc2c(s1)C(c1ccc(F)cc1F)CC(=O)N2 (stereo not given) the results were Pf Dd2 inh -15%.
Screening CC1(CCC(=O)N2CCCC2C(=O)Nc2ccccc2Oc2cccnc2)CC1 (stereo not given) returned Pf Dd2 inh -14%.
`C=CCNC(=O)N[C@H]1[C@H](O)[C@@H](N2CCCC2)[C@@H]2OC[C@H]1O2` gave Pf Dd2 inh -17%[44.1 µM].
O=C(c1ccsc1)N1CCC(Oc2ccccc2)C1 (stereo not given) was read as Pf Dd2 inh -12%.
`CC(C)c1noc(-c2cn(C3CCN(C(=O)c4ccoc4)CC3)nn2)n1` gave Pf Dd2 inh -6%.
`O=C(NC[C@H]1Cn2c(-c3ccc4c(c3)OCCO4)cnc2CO1)C1CC1` gave Pf Dd2 inh -8%[44.1 µM].
Screening O=C1CCN(C(=O)C2CCN(C(=O)C3CCCC3)CC2)CCCCCCN1 returned Pf Dd2 inh 10%.
CCNC(=O)N1CCC(OC2CCN(S(C)(=O)=O)CC2)CC1 was read as Pf Dd2 inh 10%.
`CCNC(=O)N1CCCC1c1noc(CCC(=O)N2CCN(c3ccccc3)CC2)n1` (stereo not given) gave Pf Dd2 inh -18%.
Screening COCC(=O)NC[C@H]1CCN(Cc2sccc2C)C[C@H]1N(C)C returned Pf Dd2 inh inactive.
For CS(=O)(=O)N1CCc2cc(S(=O)(=O)NCc3ccccc3Cl)ccc21 the results were Pf Dd2 inh 3.2µM*.
COc1ccc(-c2ccc3nc(-c4cc(C)cc(C)c4)oc3c2)c(OC)c1OC was read as Pf Dd2 inh -8%.
Screening CCOC(=O)C1(Cc2cccc(Cl)c2)CCCN(C(=O)c2csc(C(C)=O)c2)C1 (stereo not given) returned Pf Dd2 inh inactive.
Screening Cc1ccc(C2NC(=O)c3n[nH]c(-c4cccs4)c32)cc1 (stereo not given) returned Pf Dd2 inh -2%.
`Cc1ccc(CSc2nc(-c3ccccc3C)nc3c2Cc2c(CO)cnc(C)c2O3)cc1` gave Pf Dd2 inh 5µM*.
`O=C(Nc1cccc(-n2cccn2)c1)C1CCCN(C(=O)N2CCOCC2)C1` (stereo not given) gave Pf Dd2 inh -13%.
Screening O=C(NC1CCCC1)C1CCCN(c2nc(-c3ccccc3)nc3c2CCC3)C1 (stereo not given) returned Pf Dd2 inh -25%.
`COc1ccc(NC(=O)c2ccco2)cc1NC(=O)COc1ccc(Cl)cc1C` gave Pf Dd2 inh 16%.
For CCN1CCC2(CCC1=O)CN(Cc1nc(CCOC)no1)CCN2C (stereo not given) the results were Pf Dd2 inh -20%.
`CCNC(=O)N1CCCC(O)(CNS(=O)(=O)c2cnn(CC)c2C)CC1` (stereo not given) gave Pf Dd2 inh -1%.
Screening c1ccc(-c2cc3c(cn2)CN(Cc2ccc4[nH]ccc4c2)CCN3)cc1 returned Pf Dd2 inh 6.3µM*.
Screening CCOc1ccc(-n2c(SCC(=O)NCC3CCCO3)nc3c([nH]c4ccccc43)c2=O)cc1 (stereo not given) returned Pf Dd2 inh 1%.
`COc1ccc(CN2CC3(CCN(C(=O)Cn4c(=O)oc5ccccc54)CC3)C2=O)cc1` gave Pf Dd2 inh inactive.
O=C(NCCc1cccs1)C1CN(S(=O)(=O)c2cccnc2)CC12CCCCC2 (stereo not given) was read as Pf Dd2 inh -5%.
For O=C(N[C@@H]1[C@@H](Cc2ccccc2)[C@H]2OCC[C@@H]12)N1CCOCC1 the results were Pf Dd2 inh -18%.
For Cc1nc([C@@H]2CN(C(=O)C(C)(C)C)C[C@H]2C(N)=O)n[nH]1 the results were Pf Dd2 inh 6%.
Cc1ccccc1CN1CC[C@H](c2nc3ncccc3[nH]2)C1 was read as Pf Dd2 inh 32µM*.
`O[C@H]1CCCC[C@@H]1NC1CCN(c2nc3ccc(Cl)cc3s2)CC1` gave Pf Dd2 inh 4µM*.
COc1cc(CN2CCc3nc(N4CCN(c5ncccn5)CC4)ncc3C2)cc(OC)c1OC was read as Pf Dd2 inh 7.9µM*.
C=CCOc1cccc(C(=O)N2CCC(Cc3ccc(OC)cc3)(C(=O)OCC)CC2)c1 was read as Pf Dd2 inh inactive.
`CCN1c2cc(C(=O)Nc3ccc(Oc4ccccc4)cc3)ccc2C(=O)N2CCCCC21` (stereo not given) gave Pf Dd2 inh inactive.
COc1ccc(OC)c(NC(=O)c2c(OC)cc(=O)n3c2CCCC3)c1 was read as Pf Dd2 inh 7%.
`COc1nc2c(cc1CNC(=O)C1COCCO1)C(=O)N(C1CCCC1)C2` (stereo not given) gave Pf Dd2 inh -19%.
`Cc1cc2nc3n(c(=O)c2n1CC(=O)N1CCN(c2ccccc2)CC1)CCCCC3` gave Pf Dd2 inh inactive.
For COc1cccc(OCc2nc3c(n2Cc2ccccc2)C(=O)N(C)CCN3)c1 the results were Pf Dd2 inh inactive.
CN(C)c1ncc2c(n1)C(C)(C(=O)NCCOc1ccccc1)CCC2 (stereo not given) was read as Pf Dd2 inh -1%[44.1 µM].
CC(=O)NCCC(=O)N1Cc2ccccc2CC2(CCCN(CC3CCCC3)C2)C1 (stereo not given) was read as Pf Dd2 inh -18%.
For CSc1nc(Nc2ccc(C)cc2C)cc(-c2ccccc2)n1 the results were Pf Dd2 inh -28%.
Screening COC[C@@H]1CN(Cc2cc(F)c(F)c(F)c2)C[C@H]1C(N)=O returned Pf Dd2 inh -17%.
Screening COC(=O)[C@@H]1Cc2c([nH]c3ccccc23)[C@H]2C[C@H](NC[C@H]3CCCO3)C[C@@H](c3ccccc3F)N21 returned Pf Dd2 inh -14%.
`Cc1ccc(C(=O)N2CCN(c3cc(C(F)(F)F)ncn3)CC2)cc1F` gave Pf Dd2 inh -26%.
CCOC(=O)N1CCc2c(sc3c2c(=O)n(-c2ccc(CC)cc2)c(=O)n3Cc2ccc(F)cc2Cl)C1 was read as Pf Dd2 inh 10µM*.
COc1ccccc1-c1nc(C(=O)NC2CC2)n2ccccc12 was read as Pf Dd2 inh inactive.
For Cc1ccc(CN2CCC3(CC2)COc2ccccc2CN3)cc1 the results were Pf Dd2 inh 6.3µM*.
Screening CC(C)NC(=O)c1nc(-c2cccnc2)c2cnccn12 returned Pf Dd2 inh inactive.
Cc1ccc(-n2ncc3c(N4CCN(c5ccccc5)CC4)ncnc32)cc1C was read as Pf Dd2 inh 61%.

Compound activity: PubChem, National Center for Advancing Translational Sciences (NCATS)
